From PubChem BioAssay (NCATS) come the findings set out here.

Records with an inconclusive call do not appear. Where a call stands in place of a potency, no number is given. Active and inactive are the calls of the source. Calls come from the whole dose curve; as a rule, active = well fitted inhibition curve with a large enough effect; inconclusive = small, poorly fitted or top-dose-only effect; inactive = flat fitted curve, though single readings scatter.

The test can be described thus: P-glycoprotein substrates identified in KB-8-5-11 adenocarcinoma cell line, qHTS therapeutic library screen (AID 1346987). Note: nearly all actives have a fitted effect of over 65% in size. The note with it: KB-8-5-11 (P-gp overexpressing) viability, CellTiter-Glo, 72 h; series mostly up to 44.5 µM. The method in brief: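 Human cervical adenocarcinoma KB-8-5-11 cells, selected in colchicine to over-express P-gp and assayed without it, were exposed for 72 h to titrated compounds. An ATP-based luminescent viability signal gave AC50.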
A general note: Quantitative high-throughput screening tests each substance at several concentrations.
Consider `CC1OC(OC2C(C)OC(OC3C(OC(=O)/C=C/c4ccc(O)cc4)C(CO)OC(OC4(COC(=O)/C=C/c5ccc(O)cc5)OC(CO)C(O)C4O)C3OC3OCC(O)(CO)C3O)C(O)C2O)C(O)C(O)C1O` (stereo unspecified), for which the activity change, negative = cytotoxicity was 9.5% [at 9.29 µM] (inactive).

`C[C@H]1C[C@H]2[C@@H]3CCC4=CC(=O)C=C[C@]4(C)[C@@]3(F)[C@@H](O)C[C@]2(C)[C@@]1(O)C(=O)COP(=O)(O)O`: the Potency result is “inactive”.

With `CNC(=O)COC(=O)NCCC1CCN(c2cccc(C)n2)CC1`, the Potency entry is “inactive”.

With `CC1(C)CC2C3=CCC4C5(C)CCC(OC6OC(CO)C(O)C(OC7OC(CO)C(O)C(OC8OC(CO)C(O)C(OC9OC(COC%10OC(CO)C(O)C(O)C%10O)C(O)C(O)C9O)C8O)C7O)C6O)C(C)(C)C5CCC4(C)C3(C)CCC2(C(=O)O)CC1O` (stereo unspecified), the activity change, negative = cytotoxicity was -1.4% [at 9.29 µM] (inactive).

With `C=C1CC2[C@]3(C)C(=C(O)C(=O)[C@@]2(C)[C@]2(C(=O)OC)C(=O)C(C)OC(=O)[C@@]12C)C(C)(C)C(=O)CC3O` (stereo partly specified), the Potency result is “inactive”.

As for `C/C(=C/CCC(CO)C1CCC2(C)C3CCC4C(C)(C)C(OC5OC(CO)C(O)C(O)C5O)CC(O)C45CC35CCC12C)COC1OC(CO)C(O)C(O)C1O` (stereo unspecified), the Potency result is “inactive”.

`CC(C)[C@H]1CCC(CO)=C[C@@H]1/C=C(\CO)C(=O)O`: the Potency entry is “inactive”.

Take `N[C@H]1C[C@H]1c1ccc(-c2cccc(O)c2)cc1`: the Potency entry was “inactive”.

`CC(C)CC(=O)O[C@@H]1OC=C(CO[C@@H]2O[C@H](CO[C@@H]3O[C@H](CO)[C@@H](O)[C@H](O)[C@H]3O)[C@@H](O)[C@H](O)[C@H]2O)[C@H]2C[C@H](O)[C@@H](CO)[C@@H]12`: the Potency entry is “inactive”.

Regarding `C=CC(C)(O)CC/C=C(/C)C(=O)OC1C(OC2OCC(OC3OC(CO)C(O)C(O)C3O)C(OC3OCC(O)C(OC4OC(C)C(O)C(O)C4O)C3O)C2O)COC(OC(=O)C23CCC(C)(C)CC2C2=CCC4C5(C)CCC(OC6OC(CO)C(OC7OC(CO)C(O)C(OC8OCC(O)C(O)C8O)C7O)C(O)C6O)C(C)(C)C5CCC4(C)C2(C)CC3O)C1O` (stereo unspecified), the activity change, negative = cytotoxicity is -0.997% [at 5.11 µM] (inactive).

`C[C@H]1[C@H](C)CC[C@]2(C(=O)O[C@@H]3O[C@H](CO)[C@@H](O)[C@H](O)[C@H]3O)CC[C@]3(C(=O)O)C(=CCC4[C@@]5(C)CC[C@H](O[C@@H]6O[C@H](CO)[C@@H](O)[C@H](O)[C@H]6O)C(C)(C)C5CC[C@]43C)[C@H]12` (stereo partly specified): the outcome is “inactive [at 9.29 µM]”.

With `CCC(C)(O)C(O)C(=O)OCc1ccc(O[C@@H]2O[C@H](CO)[C@@H](O)[C@H](O)[C@H]2O)c(OC)c1` (stereo partly specified), the Potency entry was “inactive”.

As for `CC(CO[C@@H]1O[C@H](COC(=O)/C=C/c2ccc(O)c(O)c2)[C@@H](O)[C@H](O)[C@H]1O)C1(O)COC(=O)C1` (stereo partly specified), the Potency result is “inactive”.

In the case of `C[C@@H]1O[C@@H](OC[C@H]2O[C@@H](OCC3CCC4CC3C4(C)C)[C@H](O)[C@@H](O)[C@@H]2O)[C@H](O)[C@H](O)[C@H]1O` (stereo partly specified), the Potency result was “inactive”.

Consider `OCC1OC(Oc2cc(O)c3c(c2)OC(c2ccc(O)cc2)C(O)C3)C(O)C1O` (stereo unspecified), for which the Potency entry is “inactive”.

With `C[C@]12C=CC(=O)C=C1CC[C@@H]1[C@@H]2[C@@H](O)C[C@@]2(C)[C@H]1CC[C@]2(O)C(=O)COC(=O)CCC(=O)O`, the Potency entry was “inactive”.
